JMJD2A Tudor inh: qHTS Assay for Inhibitors of JMJD2A-Tudor Domain | Lysine-specific demethylase 4A (Homo sapiens), O75164 | AlphaScreen JMJD2A-Tudor / H3K4me3 peptide binding | Potency, µM (titrated, usually from 114 µM), hits mostly inhibitors | 390,000 compounds, 4.4% hits | AID 504339, 2011; also: nearly all actives have a fitted effect of over 50% in size
HP1b binding inh: HTS for Inhibitors of HP1-beta Chromodomain Interactions with Methylated Histone Tails | Potency, µM (highest dose often 114 µM), usual class: inhibitors | AlphaScreen HP1-beta / biotin-H3K9me3 peptide binding | 390,000 compounds, 0.56% hits | AID 540317, 2011 | Chromobox protein homolog 1 (Homo sapiens), P83916; also: nearly all actives have a fitted effect of over 70% in size
Target sequence (P83916 whole entry, looked up): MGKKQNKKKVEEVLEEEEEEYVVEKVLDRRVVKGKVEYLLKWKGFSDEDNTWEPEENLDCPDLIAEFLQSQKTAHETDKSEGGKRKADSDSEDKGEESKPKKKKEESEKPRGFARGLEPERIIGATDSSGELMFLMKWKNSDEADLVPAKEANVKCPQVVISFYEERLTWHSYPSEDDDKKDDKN
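AlphaScreen: HP1-beta (50 nM) preformed 30 min with biotin-H3(1-18)K9me3 peptide (50 nM) in PBS pH 7.4, 0.01% Tween-20. Compound added for 30 min at RT, then streptavidin donor/nickel chelate acceptor beads (10 ug/mL) for 30 min.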
BAZ2B inh: qHTS Assay for Inhibitors of BAZ2B | Bromodomain adjacent to zinc finger domain protein 2B (Homo sapiens), Q9UIF8 | AlphaScreen BAZ2B-H3K14Ac peptide displacement | Potency, µM (highest dose often 114 µM), hits mostly inhibitors | 360,000 compounds, 4.4% hits; also: nearly all actives have a fitted effect of over 60% in size
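In this displacement format the biotinylated H3(5-23) peptide acetylated at Lys14 serves as ligand at 50 nM, with BAZ2B at 50 nM in PBS pH 7.4 containing 0.01% Tween-20. Donor and acceptor beads are 10 ug/mL final.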
G9a block: qHTS Assay for Inhibitors of Histone Lysine Methyltransferase G9a | Histone-lysine N-methyltransferase EHMT2 (Homo sapiens), Q96KQ7 | G9a H3K9 monomethylation, AlphaScreen, 2 h | 350,000 compounds, 8.8% hits | AID 504332, 2011 | Potency, µM (series often up to 102 µM), hits mostly inhibitors; also: nearly all actives have a fitted effect of over 75% in size
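Readings reflect AlphaScreen signal from monomethyl-H3K9 antibody detection. HMT at 20 nM; substrate b-H3K9 500 nM; cofactor SAM 20 uM; 2 h RT reaction; compounds tested as titrations in qHTS with 15 min preincubation.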
L3MBTL1 block: qHTS Assay for the Inhibitors of L3MBTL1. Potency, µM (top dose mostly 57.1 µM), usual class: inhibitors. AID 485360, 2010. AlphaScreen L3MBTL1–H3K9me1 peptide binding. 230,000 compounds, 0.66% hits. Lethal(3)malignant brain tumor-like protein 1 (Homo sapiens), Q9Y468; also: nearly all actives have a fitted effect of over 60% in size
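Read-out is AlphaScreen signal from streptavidin donor and nickel chelate acceptor beads (10 ug/mL final each) bridging L3MBTL1 (50 nM) and biotinylated K9-monomethylated H3(1-15) peptide (75 nM), after 30 min compound exposure at room temperature.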
12-hLO 8HQ R1: Cuvette-Based Assay for Inhibitors of 12-hLO (12-human lipoxygenase): 8HQ Series - Round 1; 35 compounds, 60% hits; Potency, µM, most hits filed as inhibitors; purified 12-hLO, cuvette UV 234 nm product formation; shares compounds with BAZ2B inh;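 active = compounds that slowed 12-hLO product formation enough to yield a measured IC50 potency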
KDM4E inh: Inhibitors of Human Jumonji Domain Containing 2E (JMJD2E): 8HQs - Round 1 | JMJD2E demethylase, FDH-coupled NADH fluorescence (FDH is formaldehyde dehydrogenase) | AID 493212, 2011 | 130 compounds, 89% hits | shares compounds with BAZ2B inh | Potency, µM (doses to about 57 µM), hits mostly inhibitors
Target sequence (B2RXH2 1-337 limits assumed): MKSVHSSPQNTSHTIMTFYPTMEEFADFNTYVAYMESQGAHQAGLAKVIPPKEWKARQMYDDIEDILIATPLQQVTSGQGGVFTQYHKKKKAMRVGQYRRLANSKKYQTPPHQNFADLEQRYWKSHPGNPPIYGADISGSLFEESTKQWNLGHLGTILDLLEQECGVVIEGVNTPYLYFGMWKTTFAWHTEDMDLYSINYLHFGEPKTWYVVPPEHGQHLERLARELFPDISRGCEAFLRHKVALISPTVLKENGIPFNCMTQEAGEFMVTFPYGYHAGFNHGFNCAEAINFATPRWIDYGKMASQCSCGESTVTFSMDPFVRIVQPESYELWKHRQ
ME-1 prolif: qHTS Assay for Compounds Blocking the Interaction Between CBF-beta and RUNX1 for the Treatment of Acute Myeloid Leukemia: ME-1 cellular proliferation; Potency, µM (doses to about 56.1 µM), hits mostly inhibitors; AID 504370, 2011; shares compounds with BAZ2B inh; 140 compounds, 20% hits; ME-1 cell proliferation, ATP luminescence, 48 h
A number is an active result; i = inactive; ? = inconclusive; nt = not tested or not shown; [ ] = remark or other dose. The list is not random: actives were taken first. Their share in the collection is about 11%. Unless noted, calls follow the shape of the dose curve; as a rule, active = well fitted curve in the direction sought with a large enough effect; inconclusive = small, poorly fitted or top-dose-only effect, or another doubt; inactive = no such curve, though single readings can be large; an effect the other way counts as inactive or inconclusive.

SMILES	JMJD2A Tudor inh	HP1b binding inh	BAZ2B inh	G9a block	L3MBTL1 block	ME-1 prolif	others
CCC(=O)NC(c1cccs1)c1cc([N+](=O)[O-])c2cccnc2c1OC (stereo not drawn)	nt	nt	?	?	i	nt	12-hLO 8HQ R1=i;KDM4E inh=4.57µM
O=C(c1cccn1-c1nnc(N2CCCCC2)s1)N1CCN(c2ccccc2)CC1	i	i	?	i	nt	nt
CC(=O)NC(c1ccco1)c1cc(Cl)c2ccc(Cl)nc2c1O (stereo not drawn)	i	i	i	?	i	nt	12-hLO 8HQ R1=i;KDM4E inh=i
Nc1nc(-c2ccc3c(c2)NC(=O)CO3)cs1	?	i	?	?	nt	i
CN(C)c1nc(-c2ccccn2)nnc1-c1ccccc1	3.98µM	i	0.794µM	i	nt	15.8µM
COCc1cc(O)c(O)c(O)c1-c1c(COC)cc(O)c(O)c1O	nt	nt	nt	1µM	nt	i
CC(=O)NC(C)c1cc(Cl)c2cccnc2c1O (stereo not drawn)	79.4µM	i	35.5µM	i[12.7 µM]	?	nt	12-hLO 8HQ R1=i;KDM4E inh=28.9µM
CCOC(=O)N1CCN(CCC(=O)c2ccc(Cl)cc2)CC1	i	i	i	?	i[11.4 µM]	nt
NC(=S)N/N=C/c1coc2c(ccc3ccccc32)c1=O	i	i	i	i	i	nt
O=C(O[C@@H]1OC2COC(=O)c3cc(O)c(O)c(O)c3-c3c(cc(O)c(O)c3O)C(=O)O[C@@H]([C@H]1O)[C@@H]2O)c1cc(O)c(O)c(O)c1	nt	i	0.794µM	1.58µM	0.1µM	?
CC(C)(C)C(=O)Nc1nc(=S)ss1	i	i	i	?	nt	nt
O=C1C(=O)N(Cc2cccnc2)C(c2cccc(F)c2)/C1=C(/O)c1ccc2c(c1)OCO2 (stereo not drawn)	i	i	i	?	nt	nt
COc1ccc(S(=O)(=O)N2CCOCC2)cc1N=Nc1sc(N)nc1-c1ccccc1	i	?	?	14.1µM	i	i
CCOC(=O)N1CCN(C(=S)NC(=O)c2nn(C)cc2Br)CC1	i	i	i	?	i	nt
O=C(O)c1cccnc1C(=O)O	0.891µM	i	6.31µM	3.55µM	?	i
COC(C(=O)C(O)C(C)O)C1Cc2cc3cc(OC4CC(OC5CC(O)C(O)C(C)O5)C(O)C(C)O4)c(C)c(O)c3c(O)c2C(=O)C1OC1CC(OC2CC(OC3CC(C)(O)C(O)C(C)O3)C(O)C(C)O2)C(O)C(C)O1 (stereo not drawn)	nt	nt	nt	i[12.7 µM]	nt	nt
CC(=O)NC(c1ccco1)c1cc(F)c2cccnc2c1O (stereo not drawn)	56.2µM	i	20µM	i[12.7 µM]	14.1µM	nt	12-hLO 8HQ R1=5µM;KDM4E inh=28.9µM
COc1ccc(-c2nc3cnc(N4CCN(C)CC4)nc3n(Cc3cccc(OC)c3)c2=O)cc1	nt	nt	nt	i[0.501 µM]	nt	nt
COCCCN1CCN(C2Cc3ccccc3Sc3ccc(Cl)cc32)CC1 (stereo not drawn)	22.4µM	i	?	?	i	i
CC(=O)NCc1cc(Cl)c2cccnc2c1O	nt	nt	10µM	i[12.7 µM]	22.4µM	nt	12-hLO 8HQ R1=i;KDM4E inh=20.4µM
O=C1c2ccccc2C(=O)c2c(Nc3ccc(CCO)cc3)ccc(O)c21	8.91µM	8.91µM	1.78µM	3.55µM	5.62µM	?
CC(=O)NC(c1cccs1)c1cc(F)c2cccnc2c1O (stereo not drawn)	79.4µM	i	25.1µM	i[12.7 µM]	?	nt	12-hLO 8HQ R1=2µM;KDM4E inh=28.9µM
CCOc1cc2[nH]c(=O)n(CCC(=O)N3CCN(c4cccc(Cl)c4)CC3)c(=O)c2cc1OCC	i	i	i	i	nt	nt
CCC(=O)NC(C)c1cc(Cl)c2cccnc2c1O (stereo not drawn)	79.4µM	i	31.6µM	i[12.7 µM]	?	nt	12-hLO 8HQ R1=50µM;KDM4E inh=28.9µM
COc1cccc(OC)c1C(=O)Nc1ccccc1Sc1ccccc1	i	i	nt	nt	nt	nt
SMILES	JMJD2A Tudor inh	HP1b binding inh	BAZ2B inh	G9a block	L3MBTL1 block	ME-1 prolif	others
Cn1c(=O)c2[nH]c(SCC(=O)c3ccc(F)cc3)nc2n(C)c1=O	i	i	i	?	nt	nt
C=C1c2cccc(O)c2C(O)=C2C(=O)[C@@]3(O)C(O)=C(C(N)=O)C(=O)[C@@H](N(C)C)[C@@H]3[C@@H](O)[C@H]12	nt	nt	nt	3.98µM	nt	i
Nc1c(C(=O)NCC2CCCO2)sc2nc3c(c(-c4ccco4)c12)CC/C3=C\c1ccco1 (stereo not drawn)	2µM	?	8.91µM	8.91µM	3.16µM	?
COc1ccc(Oc2nc(-c3ccccn3)ncc2OC)cc1	89.1µM	i	28.2µM	?	?	?
NC(C(=O)O)c1ccc(P(=O)(O)O)cc1 (stereo not drawn)	nt	nt	nt	i	nt	nt
O=C(NC(=S)NNC(=O)c1ccccc1O)c1ccco1	35.5µM	i	?	?	i	?
COc1ccc(C2=Nc3ccc(OC(F)(F)F)cc3NC(c3cccnc3)=N2)cc1	?	i	i	i	nt	nt
CCC(Sc1nnc2c3ccccc3n(CC)c2n1)C(=O)Nc1ccc(NC(C)=O)cc1 (stereo not drawn)	i	i	i	i	nt	nt
O=C(O)CNC(=O)/C(=C\c1ccco1)NC(=O)c1ccco1	i	i	i	nt	?	nt
Cn1c(C(=O)NCCCN2CCN(c3ccc(F)cc3)CC2)cc2c(=O)n(C)c3ccccc3c21	i	i	nt	nt	nt	nt
COc1cccc(-c2cc(N(C)Cc3ccco3)ncn2)c1	nt	nt	nt	i[0.501 µM]	nt	nt
Cc1ccc2c(CC(=O)Nc3cccc(S(=O)(=O)N4CCOCC4)c3)coc2c1	i	i	i	i	i	nt
Nc1nc(-c2ccccc2)c(N=Nc2cccnc2)s1	i	?	7.94µM	39.8µM	i	i
COc1ccc(/C=N/Nc2cc(C)nc3ccc(Br)cc23)cc1	?	?	?	i[2.33 µM]	nt	nt
COc1ccc(C2C=C3CNS(=O)(=O)C3CC2OC(=O)c2cccc(C)c2)cc1 (stereo not drawn)	i	i	nt	nt	nt	nt
Cc1cc(=O)cc2oc3cc(N)c(-c4c(C)cc(O)cc4O)c(C)c3nc1-2	nt	nt	nt	nt	nt	i
CCOc1ccc(NC(=O)C2CCC(CNS(=O)(=O)c3ccc(Br)s3)CC2)cc1 (stereo not drawn)	i	i	i	i	nt	nt
COC(=O)C1CCN(C(=O)CN2C(=O)NC(CC(C)C)C2=O)CC1 (stereo not drawn)	i	i	nt	nt	i	nt
COCCNC(=O)C(=O)Nc1c2c(nn1-c1ccccc1)CS(=O)(=O)C2	?	i	i	?	nt	nt
CC1=C(C(=O)OCc2ccccc2)C(c2ccc3ccccc3c2)NC(=O)N1CCCCCC(=O)O (stereo not drawn)	i	i	?	?	i	nt
CC(C)CSc1nnc2c(n1)[nH]c1ccccc12	i	i	i	i	nt	nt
